# Results as given in paper PMC5540273 (PLoS ONE, 2017).
# 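Also: kd values determined as follow-up on hits from a single-replicate KINOMEscan panel screen.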
smiles,measurement,setting,value
Fc1cc(Cl)ccc1Nc1ccnc2cc(-c3ccc(CN4CCCCC4)o3)ccc12 [GW560116],Kd,SRC,4.4 µM
O=C1NC(=O)C(N2CCc3ccccc32)=C1c1ccccc1Cl [SB-373598],Kd,SRMS,> 10 µM
same,Kd,TAOK2,> 10 µM
Cc1ccc(C(=O)Nc2ccc(Nc3ccnc4cc(-c5ccccn5)ccc34)cc2O)cc1.Cl [GW440146],Kd,SRMS,0.35 µM
COc1cccc(-c2cc(-c3c[nH]nc3-c3ccccn3)ccn2)c1 [GW680338],Kd,SRPK1,> 10 µM
CS(=O)(=O)c1ccc(-c2nc3n(c2-c2ccncc2)CCC3)cc1 [SKF-105942],Kd,STK16,> 10 µM
COc1cc2ncn(-c3cc(OCC4CCCO4)c(C(N)=O)s3)c2cc1OC (stereo not drawn) [GSK204607],Kd,STK35,3.6 µM
Cl.O=C(Nc1cccc(-c2nn3ncccc3c2-c2ccnc(Nc3cccnc3)n2)c1)c1c(F)cccc1F [GSK312879],Kd,STK36,0.098 µM
Cc1ccccc1-n1cnc2c(N)ncnc21 [SKF-97510],Kd,SYK,> 10 µM
